The list is not random: actives were taken first. Their share in the collection is about 9.4%.
Pf growth 96h: P. falciparum growth inhibition at 96 hour, primary screen for plastid delayed-death inhibitors | P. falciparum luciferase reporter growth, 96 h | Potency, µM (doses to about 28.7 µM), without a hit: at the highest dose activity change, negative = inhibition, most hits filed as inhibitors | hit rate 6.9% among 320,000 | AID 504834; also: % is scaled to controls: 0 for no effect and ±100 for the full control effect
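Two parasite generations (96 h, 37 C, 5% CO2) of compound exposure in infected erythrocytes (0.05% parasitemia, 2% hematocrit). Luciferase-reporter P. falciparum; decreased luminescence indicates inhibited growth, aimed at apicoplast-acting delayed death.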
Pf growth 48h: P. falciparum growth inhibition at 48 hours (one generation); P. falciparum luciferase growth in erythrocytes, 48 h; Potency, µM (highest dose often 28.7 µM), for inactives: at the highest dose activity change, negative = inhibition, usual class: inhibitors; AID 504832; hit rate 5.9% among 310,000; also: % is scaled to controls: 0 for no effect and ±100 for the full control effect
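Cell-based growth assay: transgenic P. falciparum expressing firefly luciferase, cultured in red cells within RPMI 1640 containing 0.5% w/v Albumax, 24 mM bicarbonate and gentamycin. A drop in luciferase activity indicates inhibition.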
AMA1-RON2 inh: inhibitors of Plasmodium falciparum AMA1-RON2 interaction | AlphaScreen AMA1-biotinylated RON2 peptide binding | Potency, µM (titrated, usually from 58.2 µM), without a hit: top-dose activity change, negative = inhibition, actives largely listed as inhibitors | hit rate 0.2% among 360,000 | AID 720542;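 also: 0% = vehicle wells and -100% = peptide control; nearly all actives have a fitted effect of over 45% in size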
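AMA1 (3D7) with his tag at 25 nM final met compounds first, then biotinylated RON2 peptide at 25 nM; detection used donor plus acceptor beads, 10 µg/mL apiece, read by AlphaScreen after 30 min at room temperature.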
SARS PLP yeast: inhibitors of SARS-CoV papain-like protease in yeast. S. cerevisiae expressing SARS-CoV PLpro, growth rescue. hit rate 0.19% among 330,000. Potency, µM (highest dose often 32.9 µM), without a hit: at the highest dose activity, positive = growth rescue, most hits filed as activators; calls by dose curve; also: 0% is about no effect; nearly all actives have a fitted effect of over 55% in size
Active calls of the source: *; i = inactive; ? = inconclusive; . = not tested or not shown; [ ] = dose if it differs, or a comment. Unless noted, calls follow the shape of the dose curve; as a rule, active = well fitted curve in the direction sought with a large enough effect; inconclusive = small, poorly fitted or top-dose-only effect, or another doubt; inactive = no such curve, though single readings can be large; an effect the other way counts as inactive or inconclusive. Potency is read from the fitted curve at half-maximal effect.

SMILES | Pf growth 96h | Pf growth 48h | AMA1-RON2 inh | SARS PLP yeast
COCCn1c(-c2cc(OC)c(OC)c(OC)c2)nc2oc3cc(OC)ccc3c(=O)c2c1=O | ? | ? | 7.7% | 0.1%
COc1ccc(NC(=O)CN(C)C(=O)CCCc2c[nH]c3ccccc23)cc1 | 10.4µM* | ? | -7.0% | -0.4%
COc1ccc(C(C#N)=C2C=CC(=NO)C(C)=C2Cl)cc1 | . | . | 3.16µM* | .
CC(C)OCCCN1C=C2C(=O)C(C)(OC(=O)CCc3ccccc3)C(=O)C=C2C=C1c1ccc(C#N)cc1 (centres undefined) | ? | 10.4µM* | -5.9% | 0.6%
Cc1ccc(NC(=O)COC(=O)c2cc(Cl)ccc2Cl)c(Br)c1 | 22.0% | -0.9% | 6.6% | -4.6%
O=C(c1cccc(Br)c1)c1conc1C(=O)c1ccco1 | -0.5% | 11.8% | 35.6% | -18.0%
CC(=O)N1CCN(C(=O)CCc2cc(C(C)(C)C)c(O)c(C(C)(C)C)c2)CC1 | 13.1µM* | ? | -4.7% | 1.3%
Cc1cc(C)nc(N/C(=N\S(=O)(=O)Cc2ccccc2)Nc2cccc(Cl)c2C)n1 | -11.2% | 16.5% | 2.5% | 6.1%
CCc1ccc(NC(=O)C2CCCN(S(=O)(=O)c3ccc4[nH]c(=O)ccc4c3)C2)cc1 (centres undefined) | ? | 0.8% | -15.8% | 1.1%
CC1CC1C(=O)Nc1nc(-c2ccccn2)cs1 (centres undefined) | 3.7µM* | . | 22.1% | 27.7%
COC(=O)C1=C(C)NC(=O)NC1c1ccc(OC(=O)c2ccco2)cc1 (centres undefined) | ? | 9.9% | -6.2% | 0.8%
COc1ccc(C(=O)/C(C#N)=N/Nc2ccc([N+](=O)[O-])cc2)cc1 | ? | 13.1µM* | -4.4% | -1.0%
COc1cc2cc(CN(C(=O)NC3CCCCC3)C3CCCC3)c(=O)[nH]c2cc1OC | ? | 11.7µM* | 2.9% | 2.9%
C#CCOCCOCCOCCNc1nc(N2CCN(C(=O)Cn3cc(CCCN=C(N)N)nn3)CC2)nc(N2CCN(C(=O)[C@H](CCCCN)n3cc(CCCC)nn3)CC2)n1 | 11.7µM* | 11.7µM* | -8.0% | -0.5%
Cc1nn(-c2ccc([N+](=O)[O-])cc2)c2c1C(c1cccc(Br)c1)N1C(=N2)C(=O)Nc2ccccc21 (centres undefined) | 1.04µM* | 1.31µM* | -3.0% | 9.8%
O=C(N/N=C/C(Br)=C/c1ccccc1)c1ccncc1 | 14.7µM* | 10.4µM* | 102.6% | -5.7%
CN(C(=O)c1ccccc1)C1(C)CCS(=O)(=O)C1 (centres undefined) | ? | -4.6% | -1.0% | .
C[n+]1ccn(CC(=O)c2ccc(Cl)cc2)c1 | 17.3% | -29.2% | -1.8% | -7.6%
O=C(NCCc1ccccc1)C(=O)N/N=C/c1ccc2c(c1)OCO2 | 45.4% | 36.9% | 36.0% | 10.1%
Cc1ccc2oc(-c3cccc(NC(=O)C4CCCO4)c3)nc2c1 (centres undefined) | 10.4µM* | 225.2% | 19.9% | -14.4%
COc1ccc(C(=O)/C=C2/c3ccccc3CC(C)(C)N2C)cc1OC | 11.7µM* | -4.3% | 1.6% | 1.1%
Cc1c(NC(=O)CN2CCN(C(c3ccccc3)c3ccccc3)CC2)c(=O)n(-c2ccccc2)n1C | -9.3% | 10.4µM* | 11.0% | -1.1%
COc1cc2oc3ccccc3c2cc1N(CC(=O)N(C)C)S(=O)(=O)c1ccccc1 | ? | ? | -6.4% | .
COc1ccc(NC(=O)C(c2ccc(OC)cc2)N(C)C(=O)CC2NC(=O)NC2=O)cc1 (centres undefined) | 11.7µM* | 15.8% | -8.4% | 0.1%
CN(C)CCn1c(=O)n(-c2ccc(F)cc2)c(=O)c2c3c(sc21)CCCCC3 | ? | ? | -13.1% | -0.1%
SMILES | Pf growth 96h | Pf growth 48h | AMA1-RON2 inh | SARS PLP yeast
CCOc1ccc(C2=Nn3c(nnc3-c3ccccc3OC)SC2)cc1 | ? | 13.1µM* | -2.4% | -4.4%
CCC(CC)NC(=O)Nc1cccc(C)c1C | i | 40.1% | -9.2% | 0.0%
NNC(=O)c1sc2nc(N3CCOCC3)c3c(c2c1N)CCCC3 | ? | ? | 89.5% | 0.2%
COc1ccc(CN2CC[C@H]3C=CCc4cccc(c43)C2)cc1 | ? | 3.7µM* | ? | -5.4%
CCOc1ccccc1NC(=O)C(OC(=O)c1ccc(CC)cc1)c1ccccc1 (centres undefined) | ? | ? | 35.3% | -28.7%
COc1ccc(S(=O)(=O)N2CCOC2CNC(=O)C(=O)NCc2ccncc2)cc1 (centres undefined) | ? | ? | -3.0% | -1.4%
COCCn1c(=NC(=O)CSCC(=O)NC2CCCCC2)sc2cc(OC)ccc21 | -13.6% | ? | 5.4% | -12.9%
Cc1cc(NC(=O)CCN2CCN(C/C=C/c3ccccc3)CC2)ccc1Br | -15.5% | ? | ? | 1.2%
CCCCn1c2ccc(C)cc2c2nnc(SCCN3CCCCC3)nc21 | ? | 13.1µM* | 7.7% | 0.1%
CC(C)CCNC(=O)NC(=O)COC(=O)c1cc(S(=O)(=O)N2CCOCC2)ccc1N1CCCCC1 | . | 9.28µM* | -6.0% | 13.2%
Cc1ccc(NC2=CC(=O)CC(C)(C)C2)cc1F | -18.3% | 4.4% | -1.4% | -1.2%
Cc1ccccc1C1c2[nH]c3ccccc3c2C[C@H]2C(=O)N(C3CCN(Cc4ccccc4)CC3)CC(=O)N12 (some centres undefined) | 0.329µM* | 3.29µM* | . | 0.5%
O=C(Nc1ccncc1)C1CCN(S(=O)(=O)c2ccccc2C(F)(F)F)CC1 | 3.29µM* | ? | -0.5% | 2.6%
COc1ccc(N2CCN(C(=O)c3cn(C4CCCC4)c(=O)c4c3c3ccccc3n4C)CC2)cc1 | 33.1% | . | 14.1µM* | -0.3%
Cc1ccc(C)c(NC(=O)CCOc2ccccc2)c1 | ? | 1.4%[0.00184 µM] | -12.1% | -1.0%
N#Cc1cccc(C(c2nnnn2C2CCCC2)N2CCCCCC2)c1 (centres undefined) | 11.7µM* | ? | 21.8% | -8.0%
CN(C1CCCCC1)S(=O)(=O)c1ccc(NC(=O)Cn2nc(-c3ccc(F)cc3)ccc2=O)cc1 | 1.7% | 5.5% | 0.3% | -6.2%
COc1ccccc1-c1cc(C(=O)Nc2cc(C)n(Cc3ccc(Cl)cc3)n2)no1 | 15.7% | 5.86µM* | -1.1% | 5.1%
O=c1cc(CSc2nnc(COc3cccc4ccccc34)o2)c2ccccc2[nH]1 | 11.7µM* | 79.4% | 23.2% | 0.3%
CCc1ccc(C(=O)CC2(O)C(=O)N(CN3CCOCC3)c3ccccc32)cc1 (centres undefined) | ? | 29.9% | 4.0% | 2.1%
Cc1ccnc(N2C(=O)c3ccccc3C2=O)c1 | 11.7µM* | -14.0%[0.00184 µM] | -11.3% | 1.2%
CC1(C)CC2CC(C)(CN2S(=O)(=O)c2cccc(C(N)=O)c2)C1 (centres undefined) | ? | ? | -7.7% | -0.4%
COc1ccc(CNCC(O)(c2ccc(Cl)cc2)c2ccc(Cl)cc2)cc1OC | 1.47µM* | 2.08µM* | -9.3% | 2.4%
O=C1C=C(N(CCO)CCO)C2(CCCCC2)O1 | ? | 2.0% | -1.1% | ?
CCOc1ccc(C(=O)NCC(=O)NCC(c2ccccc2OC)N2CCCC2)cc1 (centres undefined) | -2.5% | ? | 0.0% | -2.4%
